The source of these data is PubChem BioAssay (NCI).

Compounds without any hit were thinned out: in the full panel of roughly 83,000, 20% have a hit.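 Interpretation: 100, growth as untreated; towards 0, rising growth inhibition; 0, no net growth; 0 to -100, cell death. Compounds scoring below 10 were considered active.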 A number with no mark means an inactive call. Calls of active or inactive are those of the source.

Holding throughout (test): NCI-60 one-dose screen, 48 h (100 = growth as untreated, 0 = no growth, -100 = all killed)
One assay deals with NCI-H226 lung. As to conditions: 10 µM.
The subject of another assay is HOP-62 NSCLC. As to conditions: 10 µM unless noted.
Another assay concerns NCI-H460 lung. As to conditions: 10 µM unless noted.
The next assay deals with HOP-92 NSCLC. The note with it: 10 µM unless noted.
The test system of the next assay is NCI-H522 lung. As to conditions: 10 µM.
The subject of another assay is A549/ATCC NSCLC. The note with it: 10 µM unless noted.
A further assay concerns 786-0 renal. The note with it: 10 µM unless noted.
The subject of the next assay is COLO 205 colon. The note with it: 10 µM unless noted.
The next assay has as its system NCI-H322M lung. The note with it: 10 µM unless noted.

Take `Brc1ccc(SCN(CSc2ccc(Br)cc2)Cc2ccccc2)cc1`: the growth with NCI-H226 lung is 76.6%; in the assay with HOP-62 NSCLC it was 120%; in the assay on NCI-H460 lung, 63.1%; in the assay on HOP-92 NSCLC, 59.7%; with NCI-H522 lung, 73%; with A549/ATCC NSCLC it was 45.8%. In addition, the growth with 786-0 renal was 60.8%; in the assay with COLO 205 colon, 108%.

On to `O=C1C2CC3C(CC2C(=O)[N]1[Sn]([c]1ccccc1)([c]1ccccc1)[c]1ccccc1)C1(Cl)C(Cl)=C(Cl)C3(Cl)C1(Cl)Cl` (stereo not given), for which the growth in the assay on NCI-H226 lung is -43.5% (active); in the assay with HOP-62 NSCLC it was -92.1% (active); in the assay on NCI-H460 lung it was -81.6% (active); in the assay on HOP-92 NSCLC, -96.1% (active); with NCI-H522 lung it was -94.2% (active); in the assay with A549/ATCC NSCLC, -97.2% (active). The growth in the assay on 786-0 renal is -86.2% (active); in the assay with COLO 205 colon, -86.7% (active).

Take `Cc1ccc(-c2c3c(N)c4c(nc3nc3c2c(C)nn3-c2ccccc2)CCCC4)cc1`: the growth is 91.8% in the assay with NCI-H226 lung; 106% with HOP-62 NSCLC; 101% in the assay with NCI-H460 lung; 81.6% in the assay with HOP-92 NSCLC; 91.6% with NCI-H522 lung; 93.3% with A549/ATCC NSCLC. Besides, the figures for the growth in the assay on 786-0 renal and in the assay with COLO 205 colon were 91.6% and 92.3%, respectively.

As for `C(=C\c1ccccc1)/CN1CCN(C(c2ccccc2)c2ccccc2)CC1`, the growth in the assay on NCI-H226 lung was 86.3%; with HOP-62 NSCLC, 99.6%; with NCI-H460 lung, 96.5%; with HOP-92 NSCLC, 62.5%; with NCI-H522 lung, 93.5%; with A549/ATCC NSCLC, 88.7%. In addition, the growth in the assay on 786-0 renal is 95.3%; in the assay on COLO 205 colon, 101%.

Regarding `COc1ccc(/C=C(\C#N)c2ccc(OC)cc2)cc1`, the growth in the assay on NCI-H226 lung was 82.7%; in the assay with HOP-62 NSCLC it was 67.1%; in the assay with NCI-H460 lung it was 50.9%; in the assay on A549/ATCC NSCLC it was 54.3%; with 786-0 renal, 90.1%; with COLO 205 colon, 78.7%.

For the molecule `COc1ccc(-n2ncc3c2ccc2cc(S(=O)(=O)c4ccccc4)c(=O)n(C)c23)cc1`, the growth in the assay with NCI-H226 lung was 52.6%; with HOP-62 NSCLC it was 72.5%; in the assay on NCI-H460 lung, 88.8%; in the assay on HOP-92 NSCLC it was 37.2%; in the assay on NCI-H522 lung, 33.2%; with A549/ATCC NSCLC it was 86.8%. In addition, the growth was 82.3% with 786-0 renal and 108% in the assay on COLO 205 colon.

As to `COc1nc2c(cc1S(=O)(=O)c1ccccc1)CCc1c-2cnn1-c1ccccc1`, the growth was 87.2% in the assay on NCI-H226 lung; 81.3% with HOP-62 NSCLC; 77.5% in the assay with NCI-H460 lung; 22.1% in the assay with HOP-92 NSCLC; 47.9% with NCI-H522 lung; 57.7% in the assay on A549/ATCC NSCLC. The growth is 76.5% with 786-0 renal and 96.3% with COLO 205 colon.

For the molecule `Cc1cc[n+](CCc2ccccc2)cc1`, the figures for the growth with NCI-H226 lung and with A549/ATCC NSCLC were 102% and 89.4%, respectively.

With `COc1ccc(OC)c2ncccc12`, the growth in the assay with NCI-H226 lung is 95.8%; in the assay on HOP-62 NSCLC it was 90.2%; in the assay on NCI-H460 lung, 108%; in the assay with HOP-92 NSCLC, 72.2%; in the assay on NCI-H522 lung, 84%; in the assay on A549/ATCC NSCLC, 108%. In addition, the growth was 102% with 786-0 renal and 106% in the assay on COLO 205 colon.

As for `CC(=O)Nc1ccc(S(=O)(=O)N/N=C\c2ccc(Cl)c(Cl)c2)cc1`, the growth with NCI-H226 lung was 100%; with HOP-62 NSCLC, 100%; in the assay with NCI-H460 lung, 101%; in the assay on HOP-92 NSCLC, 72.1%; with A549/ATCC NSCLC, 93.8%; with 786-0 renal, 113%. For the same molecule, the growth in the assay on COLO 205 colon is 109%.

With `CC1(C)N=C(N)N=C(N)N1c1cccc(OCCOc2cccc([N+](=O)[O-])c2)c1`, the growth in the assay with NCI-H226 lung was 98.2%; with HOP-62 NSCLC, 93%; with HOP-92 NSCLC it was 86.4%; with NCI-H522 lung, 7.73% (active); in the assay on A549/ATCC NSCLC it was 20.4%; in the assay on 786-0 renal, 81.7%. Also, the growth in the assay on COLO 205 colon is 35%.

For `O=C(N/N=C(\CS(=O)(=O)c1ccccc1)c1cc2cc(Br)ccc2oc1=O)c1ccccc1`, the growth in the assay with NCI-H322M lung was 104%; in the assay with HOP-62 NSCLC, 114%; with NCI-H460 lung, 99.7%; in the assay with HOP-92 NSCLC it was 111%; in the assay on NCI-H522 lung it was 94.9%; in the assay with A549/ATCC NSCLC, 95.3%. Also, the growth with 786-0 renal was 106%.

Take `C=C(C)COC(=O)c1ccccc1C(=O)OCC1(C)CO1` (stereo not given): the growth in the assay with NCI-H226 lung was 102%; with HOP-62 NSCLC, 102%; with NCI-H460 lung, 108%; in the assay on A549/ATCC NSCLC it was 94.8%; in the assay on 786-0 renal it was 105%; in the assay with COLO 205 colon, 106%.

Take `FC(F)(F)c1cc(CNc2ncc(Br)c(Cl)n2)cc(C(F)(F)F)c1`: the growth is 90.3% in the assay with NCI-H226 lung; 90.2% in the assay on HOP-62 NSCLC; 107% in the assay on NCI-H460 lung; 84.3% in the assay on HOP-92 NSCLC; 74.2% in the assay with NCI-H522 lung; 101% in the assay with A549/ATCC NSCLC. Besides, the growth in the assay with 786-0 renal is 90.4%; in the assay on COLO 205 colon it was 98.4%.

As for `O=C(Nc1ccc(Cl)c(Cl)c1)OCn1ncc2ccc([N+](=O)[O-])cc21`, the growth in the assay with NCI-H226 lung was 81.3%; in the assay on HOP-62 NSCLC, 71.6%; in the assay on NCI-H460 lung, 99.8%; in the assay with HOP-92 NSCLC, 62.6%; with NCI-H522 lung, 49.4%; in the assay with A549/ATCC NSCLC, 82.8%. The results for the growth with 786-0 renal and in the assay with COLO 205 colon were 83.3% and 93.2%, respectively.

With `COC1(OC)C2(Cl)C=C(c3ccccc3)C1(Cl)C(Cl)=C2Cl` (stereo not given), the growth with NCI-H226 lung is 102%; in the assay with HOP-62 NSCLC, 93.9%; in the assay with NCI-H460 lung, 113%; in the assay on HOP-92 NSCLC, 77.7%; with NCI-H522 lung, 80.9%; with A549/ATCC NSCLC, 99.8%. For the same molecule, the growth with 786-0 renal was 103%; with COLO 205 colon, 108%.
